# Biological target: MUSTN1
# Assay: pooled miR-30 sensor sort-seq; sequence = guide strand
# Conditions: shRNA
# Note: reference of the scale not given here.
row,Sequence,sensor-assay potency score (higher = more potent)
1,AGCTTGCTCACACTCTCGCATG,-2.04
2,TCGCATGACCTGGTAGGTCTTG,-0.987
3,TTTATTGGTGCTTCCAAGGTGC,0.442
4,TCTTGGTCAGGTTTCCTCGGGC,0.0366
5,TTCCTGGTTCTTGGTCAGGTTT,-1.77
6,TCAAAGACAGTCTCGGTACCTG,-0.0062
7,TTCTTGGTCAGGTTTCCTCGGG,-0.747
8,TAGGTCTTGGACTTGATTTCCT,-0.449
9,TTGATTTCCTGGTTCTTGGTCA,0.114
10,ACACTCTCGCATGACCTGGTAG,-0.661
11,TTGCTCACACTCTCGCATGACC,-1.08
12,TCACACTCTCGCATGACCTGGT,0.595

# Biological target: MUTED
# Assay: as above
# Conditions: shRNA
row,Sequence,sensor-assay potency score (higher = more potent)
1,TTTCTCACTAGCTACTAAGTGG,-0.662
2,TTGTTTACCATAAATCTCGAAA,-0.16
3,TTATCTTATAAAGCTTACCCAC,-1.06
4,TTTAACATGGACCATTTGCTGT,-1.08
5,TTTACATTTAACATGGACCATT,-1.07
6,TTGTTCTTTAAGCCTTTCCATG,-1.47
7,TAAGTGGTCACTATGAATCTTT,-0.505
8,TTGTCTACATTACTCATGCAGT,-0.842
9,TTTTTTGTCTACATTACTCATG,-0.517
10,TTTTCTGTGCTCTTCATCCACT,-0.826
11,TTTCTAAGAAGTCTATACCTAC,-0.621
12,TAATAAACTATTGTTAACCCTG,0.0836

# Biological target: MYBL1
# Assay: as above
# Conditions: shRNA
row,Sequence,sensor-assay potency score (higher = more potent)
1,TAGTAGGTGTTCTAAACCCTAC,-0.956
2,TTGAAGTACTACTGGTAGCTGT,0.338
3,TAGATCTTCTAATAGTAGGTGT,0.293
4,TAGAATTATCAGTCCTTCCTGG,0.631
5,TTTCTCTACACTGCTTGCCTAT,-0.646
6,TTCTTCTTTTAAAACTTCCCGA,-0.736
7,TTCGCTTTCTTCTAACTTCATT,-1.09
8,TAATTTATCATCCTCGTCCCTT,-0.0916
9,TTCAAGTACAAGACTGACGTTA,0.474
10,TAAAGGAACAGCTTCACTGTTG,-0.055
11,TTTGATAGAATTATCAGTCCTT,1.06

# Biological target: MYCBPAP
# Assay: as above
# Conditions: shRNA
row,Sequence,sensor-assay potency score (higher = more potent)
1,TTCCAAAGAAAACCTGTCCTGA,-0.596
2,TTTCTTGTCTTCTTTGTCTTTG,-0.276
3,TAGATCAGAAACAGACTCCGAT,0.675
4,TATGACTTTCTTGTCATCCTTT,0.0986
5,TTTTGTCTTGGTCATGACCAGA,-1.08

# Source: the OligoGym collection
